Among all 5,500 compounds or so, about 2,000 (36%) were called active. Not shown: some 18% with an inconclusive outcome. Rule as the data show it: active = normalized growth mostly below about 0.91 (no sharp cut-off); inconclusive = no clear call, values can overlap the other calls; inactive = mostly above about 0.92. The list shows a part of the results.
Assay: chemical genetic growth profiling, strain panel (AID 1159580);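 also: tested at 20 µM; growth read once vehicle control cultures reached saturation at 30 °C; 1 = growth at the plate median or of vehicle wells; lower values mean less growth of the strain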
Settings: S. cerevisiae deletion strains, growth OD
[1] = locus YAL040C, strain CLN3, hits give low values
[2] = locus YCL061C, strain MRC1 (second series), hits give low values
[3] = locus YDR363W, strain ESC2, hits give low values
[4] = locus YER002W, strain NOP16, hits give low values
[5] = locus YNL128W, strain TEP1, hits give low values
[6] = locus YNL175C, strain NOP13, hits give low values
[7] = locus YNL197C, strain WHI3, hits give low values
[8] = locus YNL224C, strain SQS1, hits give low values
[9] = locus YNL322C, strain KRE1, hits give low values
[10] = locus YOR083W, strain WHI5 (second series), hits give low values
[11] = locus YPL055C, strain LGE1, hits give low values

Measured: normalized growth

Clc1ccc(Cn2c(CN3CCCC3)nc3ccccc32)cc1
inactive: [1] 1.01 | [2] 0.996 | locus YDR150W, strain NUM1, hits give low values 0.996 | [3] 0.999 | [4] 1.01 | [5] 1.04 | [6] 1.02 | [7] 1.04 | [8] 1.02 | [9] 0.989 | [10] 1.02 | [11] 0.932

COc1ccc2c(c1)c(CC(=O)O)c(C)n2Cc1ccc(F)cc1
inactive: [1] 0.985 | [2] 1.01 | [3] 1 | [4] 0.999 | locus YGR078C, strain PAC10, hits give low values 1.01 | locus YMR307W, strain GAS1, hits give low values 0.99 | [5] 0.993 | [6] 1 | [7] 0.991 | [8] 0.985 | [9] 1.01 | [10] 1.02 | [11] 1.01 | locus YPL241C, strain CIN2, hits give low values 1.01
